# Experimental data taken from PubChem BioAssay (NCATS).
# Inconclusive results are not listed. Values without a mark were called inactive. The call rests on the fitted dose curve; in most records, active means well fitted inhibition curve with a large enough effect; inconclusive means small, poorly fitted or top-dose-only effect; inactive means flat fitted curve, though single readings scatter.
# Test system: ATS189
# Assay: qHTS profiling for inhibitors of Plasmodium falciparum proliferation (AID 504749);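 further: 0% = DMSO vehicle and full inhibition = artemisinin control; nearly all actives have a fitted effect of over 60% in size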
# Conditions: P. falciparum in erythrocytes, SYBR Green DNA, 72 h; series mostly up to 28.7 µM; activity, negative = inhibition: at the top concentration
# Summary of the method: (§1)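 Three-day growth assay of blood-stage parasites in erythrocytes (0.3% parasitemia, 2.5% hematocrit) at 37 C, 5% CO2, quantified by SYBR Green DNA staining after overnight detergent lysis.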
row,SMILES,"activity, negative = inhibition"
1,O=C1c2cccc(O)c2C(=O)c2c(O)cccc21,2.14%
2,COc1nccnc1NS(=O)(=O)c1ccc(N)cc1,0.672%
3,O=C1c2ccccc2S(=O)(=O)N1CCCCN1CCN(c2ncccn2)CC1,-17.1%
4,OCC(O)CS (stereo not given),9.23%
5,Nc1ncnc(Nc2ccccc2)n1,-9.92%
6,O=C(c1ccccc1)C(O)c1ccccc1 (stereo not given),3.01%
7,CC(C)=CCC/C(C)=C/CO,1.68%
8,CCOC(=O)[C@H](CCc1ccccc1)N[C@@H](C)C(=O)N1CCC[C@H]1C(=O)O,-8.96%
9,O=C1CC[C@@H](C(=O)O)N1,12.3%
10,Cc1c(NC(=O)c2cccnc2)c(=O)n(-c2ccccc2)n1C,8.09% [at 12.8 µM]
11,CCCCCCCCCCC(CO)CCCCCCCC (stereo not given),-0.0947%
12,O=C1c2ccccc2C(=O)C1c1ccc(Br)cc1,-28.3%
13,CCCCCCCC(=O)OCC(COC(=O)CCCCCCC)OC(=O)CCCCCCC,13.3%
14,CC(=O)N[C@@H](Cc1ccc(O)cc1)C(=O)O,6.73%
15,CC(=O)Oc1cccc(O)c1,4.32%
16,Cc1onc(-c2ccccc2)c1-c1ccc(S(N)(=O)=O)cc1,1.14%
17,Cc1c(I)c(=O)n(-c2ccccc2)n1C,5.65%
18,CN(C(=O)c1c(O)c2ccccc2n(C)c1=O)c1ccccc1,5.35%
19,C[C@H]1COc2c(C3(N)CC3)c(F)cc3c(=O)c(C(=O)O)cn1c23,1.48%
20,CC(=O)SC[C@@H](Cc1ccccc1)C(=O)NCC(=O)OCc1ccccc1,7.8% [at 12.8 µM]
21,Cc1[nH]c(C)c(Cl)c(=O)c1Cl,-23.2%
22,O=C(O)CCCCC1CCSS1 (stereo not given),6.04%
23,CN(C/C=C/C#CC(C)(C)C)Cc1cccc2ccccc12,1.22%

# Test system: ATS95
# Assay: as above
# Conditions: P. falciparum in erythrocytes, SYBR Green DNA, 72 h; series mostly up to 28.7 µM; activity, negative = inhibition: at the top concentration
# Summary of the method: as §1
row,SMILES,"activity, negative = inhibition"
1,O=C1c2cccc(O)c2C(=O)c2c(O)cccc21,12.6%
2,COc1nccnc1NS(=O)(=O)c1ccc(N)cc1,-9.86%
3,O=C1c2ccccc2S(=O)(=O)N1CCCCN1CCN(c2ncccn2)CC1,-12.6%
4,OCC(O)CS (stereo not given),11.8%
5,Nc1ncnc(Nc2ccccc2)n1,1.82%
6,NC(=O)CCCCC1CCSS1 (stereo not given),6.18%
7,O=C(c1ccccc1)C(O)c1ccccc1 (stereo not given),-8.88%
8,CC(C)=CCC/C(C)=C/CO,-20.3%
9,CCOC(=O)[C@H](CCc1ccccc1)N[C@@H](C)C(=O)N1CCC[C@H]1C(=O)O,3.1%
10,NCc1ccc(S(N)(=O)=O)cc1,-0.0508% [at 12.8 µM]
11,O=C1CC[C@@H](C(=O)O)N1,11.8%
12,Cc1c(NC(=O)c2cccnc2)c(=O)n(-c2ccccc2)n1C,2.88% [at 12.8 µM]
13,CCCCCCCCCCC(CO)CCCCCCCC (stereo not given),-5.75%
14,CCCCCCCC(=O)OCC(COC(=O)CCCCCCC)OC(=O)CCCCCCC,8.33%
15,CCCCCC(C)N (stereo not given),-26.4%
16,CC(=O)N[C@@H](Cc1ccc(O)cc1)C(=O)O,-8.09%
17,CC(=O)Oc1cccc(O)c1,0.52%
18,Cc1onc(-c2ccccc2)c1-c1ccc(S(N)(=O)=O)cc1,-6.56%
19,O=C1C(c2[nH]c3ccccc3c2O)=Nc2ccccc21,-16.6%
20,Cc1c(I)c(=O)n(-c2ccccc2)n1C,3.84%
21,CN(C(=O)c1c(O)c2ccccc2n(C)c1=O)c1ccccc1,2.52%
22,C[C@H]1COc2c(C3(N)CC3)c(F)cc3c(=O)c(C(=O)O)cn1c23,1.48%
23,CC(=O)SC[C@@H](Cc1ccccc1)C(=O)NCC(=O)OCc1ccccc1,6% [at 12.8 µM]
24,Cc1[nH]c(C)c(Cl)c(=O)c1Cl,1.01%
25,O=C(O)CCCCC1CCSS1 (stereo not given),24%
26,CCN1CC(CCN2CCOCC2)C(c2ccccc2)(c2ccccc2)C1=O (stereo not given),-27.1%
27,CN(C/C=C/C#CC(C)(C)C)Cc1cccc2ccccc12,-24.3%
